# Screening data as filed in PubChem BioAssay.
# A selection: hits, their analogues and other compounds. The true share with any hit is near 19%.
# TDP1 cell noCPT – qHTS for Inhibitors of human tyrosyl-DNA phosphodiesterase 1 (TDP1): qHTS in cells in absence of CPT; DT40 Tdp1-/- hTDP1 cells, no CPT, ATP luminescence, 48 h; Potency, µM (titrated, usually from 46.2 µM), inactives show at the highest dose activity change, negative = growth inhibition, usual class: inhibitors; hit rate 15% among 420,000; also: nearly all actives have a fitted effect of over 55% in size
#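 Chicken DT40 Tdp1-/- cells stably complemented with human TDP1 were seeded at 400 cells/well with DMSO in place of 20 nM camptothecin. After compound pinning, cells grew at least 48 hr at 37 °C; viability read by CellTiter-Glo luminescence.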
# KB-V1 MDR tox – qHTS assay for MDR1-selective chemotherapeutics: Primary screen using the drug-selected MDR subline cells KB-V1 | KB-V1 MDR cells viability, CellTiter-Glo, 72 h | hit rate 3.4% among 400,000 | Potency, µM (series often up to 46.1 µM), usual class: cytotoxic; also: nearly all actives have a fitted effect of over 60% in size
#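 KB-V1, DMEM (no phenol red) + 10% FBS; cpd pin-transferred, titration series; 72 h, 37 degrees C; CellTiter-Glo, luminescence. Data normalized, curve-fit.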
# DT40 TDP1 CPT – qHTS for Inhibitors of human tyrosyl-DNA phosphodiesterase 1 (TDP1): qHTS in cells in presence of CPT. chicken DT40 Tdp1-/-;hTDP1 cells + 20 nM CPT, ATP luminescence, 48 h. Potency, µM (highest dose often 46.2 µM), inactives show top-dose activity change, negative = growth inhibition, hits mostly inhibitors. hit rate 12% among 420,000; also: nearly all actives have a fitted effect of over 55% in size
#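 Cell growth measured by CellTiter-Glo luminescence after a minimum 48 h, 37 C compound exposure with 20 nM CPT in Tdp1-knockout DT40 cells stably expressing hTDP1, seeded 400/well; qHTS titration format.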
# KB-3-1 cytotox – qHTS assay for MDR1-selective chemotherapeutics: Primary screen using the parental adenocarcinoma cell KB-3-1. KB-3-1 viability, CellTiter-Glo ATP luminescence, 72 h. Potency, µM (doses to about 46.1 µM), most hits filed as cytotoxic. hit rate 1.4% among 400,000; also: nearly all actives have a fitted effect of over 60% in size
#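 Luminescent ATP read-out (CellTiter-Glo) measures survival of drug-naive KB-3-1 cells after 72 h compound exposure at 37 °C. Titration series was screened from lowest to highest concentration, with DMSO vehicle plates as background controls.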
# HT1080NT lethal – qHTS for induction of synthetic lethality in tumor cells producing 2HG: qHTS for the HT-1080-NT fibrosarcoma cell line; AID 686970, 2013; hit rate 1.6% among 360,000; Potency, µM (doses to about 46.1 µM), for inactives: at the top dose activity, negative = less viability, actives largely listed as cytotoxic; HT-1080-NT fibrosarcoma viability, CellTiter-Glo ATP luminescence, 48 h;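 also: NT is the 2HG producing partner of a matched IDH1 knockdown line; 0% = DMSO-treated cells and -100% = media-only wells without cells; nearly all actives have a fitted effect of over 55% in size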
#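 HT-1080-NT; 750 cells/well; 5% FBS RPMI; 48 h compound, 37 degrees C; CellTiter-Glo luminescence; curve fitting and curve-class assignment.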
# HT1080 IDH1KD tx – qHTS for induction of synthetic lethality in tumor cells producing 2HG: qHTS for the HT-1080-IDH1KD cell line | HT-1080 IDH1 knockdown viability, ATP luminescence, 48 h | Potency, µM (top dose mostly 46.1 µM), for the others: top-dose activity, negative = toxicity, hits mostly cytotoxic | hit rate 2% among 360,000 | AID 686971, 2013;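 also: 0% = DMSO wells and -100% = cell-free medium wells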
#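 Cytotoxicity counter-line: IDH1KD HT-1080, 48 h, CellTiter-Glo. Curves classed by r2, magnitude and activity.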
# Numbers without * were called inactive; i = inactive; ? = inconclusive; · = no result shown. Calls follow the shape of the dose curve; as a rule, active = well fitted curve in the direction sought with a large enough effect; inconclusive = small, poorly fitted or top-dose-only effect, or another doubt; inactive = no such curve, though single readings can be large; an effect the other way counts as inactive or inconclusive. Unless noted, % is scaled to controls: 0 for no effect and ±100 for the full control effect; potency is read from the fitted curve at half-maximal effect.
SMILES,TDP1 cell noCPT,KB-V1 MDR tox,DT40 TDP1 CPT,KB-3-1 cytotox,HT1080NT lethal,HT1080 IDH1KD tx
CC(C)(NC(=O)c1ccccc1)c1nc2ccccc2s1,-9%,i,4%,i,2%,1%
O=C(Nc1ncc(S(=O)(=O)c2ccc([N+](=O)[O-])cc2)s1)c1cccc2ccccc12,21µM*,i,15µM*,i,?,?
CC(C)=C1CCC(C)CC1=NNC(N)=S (stereo not given),21µM*,i,?,i,-2%,-3%
CN(CC(=O)Nc1ccc(Cl)c(Cl)c1)C(=O)C1CCC1,?,i,2%,i,0%,-6%
O=C(CSc1ccccc1)NCC1(N2CCCCC2)CCCCC1,?,i,?,i,-4%,-1%
N#Cc1ccccc1CSc1nc2ccsc2c(=O)n1Cc1ccccn1,?,i,?,i,-23%,-7%
CC(C)CNS(=O)(=O)c1ccc(S(=O)(=O)N2CCN(CCC#N)CC2)cc1,-18%,i,-8%,i,2%,-3%
O=C(NCc1ccccc1)C(c1ccc(F)cc1)N1CCN(c2ccccc2F)CC1 (stereo not given),12µM*,i,9.2µM*,i,?,?
O=C(COc1ccc(Br)cc1Cl)NCCCN1CCOCC1,4%,i,-30%,i,-5%,-2%
Cc1cc(C(=O)Nc2ccccc2)c(C)o1,?,?,-23%,i,2%,25%
Cc1cccc(-n2c(C)nc3cc(C(=O)NCCN4CCOCC4)ccc32)c1,-14%,i,-25%,i,0%,2%
O=C(OCc1nnc(-c2ccc([N+](=O)[O-])cc2)o1)C1CCN(C(=O)c2ccc(F)cc2)CC1,-1%,i,-27%,i,11%,12%
O=C(NC(c1ccc(F)cc1)c1ccc2ccccc2n1)C1CCN(Cc2ccc(Oc3ccccc3)cc2)CC1 (stereo not given),?,i,?,?,-60%,?
COC(=O)COc1ccc(S(=O)(=O)Nc2ccc3c(c2)OCCO3)cc1C,?,?,?,?,-3%,0%
Cc1oc(-c2ccccc2F)nc1Cn1c(SCc2ccccc2F)nc2ccncc21,15µM*,i,?,i,·,·
CCN1CCN(c2c(S(=O)(=O)c3ccc(C)c(C)c3)cnc3cc(OC)c(OC)cc23)CC1,?,?,15µM*,?,·,·
Cc1ccc(NC(=O)CN(C)C(=O)c2cccc(Br)c2)cc1,?,i,?,i,8%,-2%
N=c1c(C(=O)NCc2ccc(F)cc2)cc2c(=O)n3ccccc3nc2n1Cc1ccco1,16µM*,?,16µM*,i,3%,-17%
Cc1cnc(NC(=O)Nc2ccc(OCc3ccccc3)cc2)c(Br)c1,16µM*,i,?,i,17%,15%
COc1ccc(N(C(=O)Cn2cnc3ccccc32)C(C(=O)NC2CCCCC2)c2ccccc2)cc1 (stereo not given),?,i,15µM*,i,?,-29%
CCOC(=O)C1=C(O)/C(=C\c2cc(C)n(-c3ccc(F)cc3)c2C)N=C1C,15µM*,i,?,i,9%,22%
CNC(=O)C1(C)Cc2c(-c3ccc4c(c3)OCO4)ccnc2O1 (stereo not given),?,i,?,i,19%,6%
COc1ccc(N(C(=O)c2ccccc2C)S(=O)(=O)c2ccc3c(c2)n(C)c(=O)n3C)cc1,?,i,-22%,i,·,·
CCOc1ccc(NC(=O)Cn2cc(C(=O)c3ccc(CC)cc3)c(=O)c3cc(OC)c(OC)cc32)cc1,?,i,-4%,i,·,·
CCN(CC)C(=O)C1=C(C)N(CCCOC)C(=O)C(CC(=O)NCCCN(C)C)C1 (stereo not given),6%,i,0%,i,15%,4%
SMILES,TDP1 cell noCPT,KB-V1 MDR tox,DT40 TDP1 CPT,KB-3-1 cytotox,HT1080NT lethal,HT1080 IDH1KD tx
Cc1ccc(C)c(Cn2c(SCC(=O)N(C)Cc3ccccc3)nc3ccccc32)c1,26µM*,i,26µM*,i,·,·
CCc1ccc2c(c1)/C(=C/C(=O)c1cccs1)C(=O)N2,5.2µM*,?,3.3µM*,?,?,?
Cc1ccc(-c2nnc(SCC(=O)NC3CCCc4ccccc43)n2N)cc1 (stereo not given),?,?,?,i,11%,6%
CCN(CC)C(=O)c1sc2c(c1C)c(=O)n(Cc1ccccc1)c(=O)n2Cc1c(C)cc(C)cc1C,21µM*,i,?,i,·,·
COc1ccc(NC(=O)c2c(NCc3sccc3C)sc3c2CCCCC3)c(OC)c1,3.3µM*,i,3.3µM*,i,·,·
CCCCCCn1c(CN2CCN(C(=O)OCC)CC2)nc2c1c(=O)n(C)c(=O)n2C,?,?,21µM*,i,3%,6%
COc1ccc(S(=O)(=O)Nc2cccc3c2O[C@H](CN(C)Cc2ccccc2)[C@@H](C)CN([C@H](C)CO)C3=O)cc1,?,i,?,i,-3%,1%
CCOc1ccc(Nc2c(S(=O)(=O)c3ccc(C)cc3)cnc3cc(OC)c(OC)cc23)cc1,12µM*,?,?,i,·,·
COc1ccc2c(c1)CCc1c(C(=O)Nc3ccc(OC)cc3OC)noc1-2,-14%,i,-1%,i,·,·
Cc1cccc(NC(=S)NNc2ncc(C(F)(F)F)cc2Cl)c1,?,15µM*,?,?,-1%,-17%
Cc1ccc(CNC(=O)c2cnn(-c3cccc(C)c3)c2C2CCN(C(=O)OC(C)(C)C)CC2)cc1,23µM*,i,16µM*,?,·,·
CCc1nc2c(OCc3ccc(C(=O)OC)cc3)cccn2c1N(C)C(=O)CC(C)C,?,i,?,i,2%,6%
Cc1ccc(-n2nnnc2SCC(=O)NC2CCCc3ccccc32)cc1 (stereo not given),18µM*,i,?,i,15%,3%
